According to PubChem BioAssay AID485288 (Southern Research Specialized Biocontainment Screening …, 2010):
Entries with a potency or affinity are not part of this list. Active and inactive are the calls of the source. The rule behind the calls is not given here.

Target: Large T antigen (Simian virus 40) (UniProt P03070)
Test: inhibition of TAg ATP hydrolysis – biochemical, ADP-Hunter detection, purified TAg, synthesized compounds, set 3, SAR follow-up (AID 485288)
Details: purified TAg ATPase, ADP-Hunter fluorescence; series mostly up to 100 µM

Chain of Large T antigen (Simian virus 40) (P03070 whole entry, looked up): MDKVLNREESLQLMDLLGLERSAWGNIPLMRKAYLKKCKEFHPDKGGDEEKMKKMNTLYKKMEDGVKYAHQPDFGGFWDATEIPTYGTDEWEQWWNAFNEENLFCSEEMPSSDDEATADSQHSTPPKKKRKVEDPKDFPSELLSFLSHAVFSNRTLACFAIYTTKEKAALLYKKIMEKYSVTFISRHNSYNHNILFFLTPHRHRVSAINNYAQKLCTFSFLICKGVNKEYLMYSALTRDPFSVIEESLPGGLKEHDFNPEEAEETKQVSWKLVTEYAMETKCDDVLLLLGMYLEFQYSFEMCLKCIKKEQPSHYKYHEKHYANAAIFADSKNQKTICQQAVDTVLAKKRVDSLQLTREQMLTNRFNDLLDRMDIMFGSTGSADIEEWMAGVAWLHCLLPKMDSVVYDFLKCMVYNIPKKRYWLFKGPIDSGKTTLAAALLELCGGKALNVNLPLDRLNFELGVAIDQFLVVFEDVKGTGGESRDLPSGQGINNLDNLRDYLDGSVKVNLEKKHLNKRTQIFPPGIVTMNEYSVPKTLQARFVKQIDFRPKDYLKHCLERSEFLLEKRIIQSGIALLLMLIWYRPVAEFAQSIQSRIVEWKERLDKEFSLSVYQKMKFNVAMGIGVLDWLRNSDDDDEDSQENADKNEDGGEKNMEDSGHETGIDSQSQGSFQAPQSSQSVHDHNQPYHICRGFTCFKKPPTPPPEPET

outcome, inactive:
CC(C)(c1nnnn1-c1ccc(Cl)cc1)N1CCN(C(=O)c2ccco2)CC1, Oc1ccc(Cl)cc1Cc1cc(Cl)ccc1O, FC(F)(c1nnnn1-c1ccccc1)c1nnc2ccccn12, Cc1ccc(-n2nnnc2C(C)(C)N2CCCCC2)cc1, CC(=O)c1cc(C(C)(C)c2ccc(O)cc2)cc(C(C)=O)c1O, Oc1ccccc1Cc1ccccc1O, CC(C)(c1ccc(O)cc1)c1ccc(Cl)cc1, CC(C)(c1nnnn1-c1ccccc1)N1CCOCC1, Cc1ccccc1-n1nnnc1C(C)(C)N1CCCC1
